Experiment [1] addresses Cytochrome P450 3A4 (Homo sapiens) (UniProt P08684). The experiment is described as follows: qHTS Assay for Activators of Cytochrome P450 3A4 (AID 885; active = well fitted curve in the direction sought with a large enough effect; an effect the other way counts as inactive or inconclusive; note: nearly all actives have a fitted effect of over 65% in size). In a few lines: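 Quantitative HTS format: compounds preincubated with 20nM human CYP3A4 and Luciferin-PPXE substrate at KM, reaction started by NADPH regeneration, stopped after 60 min, luciferase luminescence read 20 min later.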
Background: In qHTS, concentration-response curves come from the screen itself.

A short description of experiment [2]: Confirmation and Secondary Assay for Modulators of Hemoglobin Beta Chain Splicing at IVS2 654 locus (AID 910; active = well fitted curve in the direction sought with a large enough effect; an effect the other way counts as inactive or inconclusive;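 note: HeLa cells stably carrying EGFP split by mutant beta-globin IVS2-654 intron; per-well total GFP intensity by laser scanning cytometry after 2-day treatment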). In a few lines: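 Readout: per-well total peak green fluorescence (488 nm ex, 500–520 nm em) from objects 5–250 µm, reflecting correct splicing of an EGFP-654 reporter. Compounds were applied for 2 days at 37 °C to overnight-plated HeLa EGFP-654 cells; controls were DMSO and 500 nM IVS2-654 PNA.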

Experiment [3] is described as follows: Confirmation and Secondary Assay for Modulators of Hemoglobin Beta Chain Splicing at IVS2 705 locus (AID 930; active = well fitted curve in the direction sought with a large enough effect; an effect the other way counts as inactive or inconclusive;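 note: HeLa cells stably expressing the EGFP-705 splicing reporter; GFP fluorescence per well restored by corrected splicing of the IVS2-705 intron in EGFP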). A digest of the protocol: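 HeLa EGFP-705 reporter; 500 cells/well, o/n 37C 5% CO2; cpd 2 d; 488 ex/500-520 em laser scan; total peak GFP intensity/well. Ref: 500 nM […] antisense PNA.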
Experiment [4] concerns the target Ubiquitin carboxyl-terminal hydrolase 1 (Homo sapiens) (UniProt O94782). The experiment is described as follows: Inhibitors of USP1/UAF1: Pilot qHTS (AID 504865; active = well fitted curve in the direction sought with a large enough effect; an effect the other way counts as inactive or inconclusive;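 note: rhodamine fluorescence freed from ubiquitin-rhodamine substrate followed over time; top concentration of the series differs between compounds; nearly all actives have a fitted effect of over 35% in size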). In a few lines: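 Kinetic fluorescence assay: 1nM USP1/UAF1, 15 min compound preincubation, then 150nM Ub-Rho; 480/540 nm.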
In experiment [5] the target is Luciferin 4-monooxygenase (Photinus pyralis) (UniProt P08659). The experiment is described as follows: Biochemical firefly luciferase enzyme assay for NPC (AID 624030; active = well fitted curve in the direction sought with a large enough effect; an effect the other way counts as inactive or inconclusive;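 note: purified P. pyralis luciferase at 10 nM with luciferin and ATP substrate; nearly all actives have a fitted effect of over 70% in size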). In a few lines:
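Direct inhibition of firefly luciferase enzyme (10 nM final, 50 mM Tris Acetate) assessed by luminescence within 5 minutes. Percent activity scaled between DMSO and PTC124 positive control, with concentration-effect curves classified by fit quality and response.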

The nature of experiment [6]: S16 Schwann cell viability assay (CellTiter-Glo assay) (AID 624031; active = well fitted curve in the direction sought with a large enough effect; an effect the other way counts as inactive or inconclusive;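 note: cellular ATP luminescence as a viability measure; nearly all actives have a fitted effect of over 70% in size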). In a few lines: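 Luminescent ATP read-out (CellTiter-Glo) after 24 h compound exposure of native S16 rat Schwann cells at 37 °C. Signals were normalized between cell-free wells and DMSO-treated cells, set as 0% activity.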
In general terms: In ATP-based viability assays light output follows the ATP content of the culture.

Experiment [7] can be described thus: S16 Schwann cell PMP22 intronic element beta-lactamase assay (AID 624044; calls by dose curve; note: nearly all actives have a fitted effect of over 15% in size). In a few lines: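 Rat S16 Schwann cells with beta-Lac driven by a PMP22 intronic element, compound-treated 24 h at 37 °C. LiveBLAzer FRET B/G read: 460 nm normalized to potassium clavulanate vs DMSO; 535 nm FRET as viability; concentration-effect curves classified.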
Experiment [8] addresses Cytochrome P450 2D6 (Homo sapiens) (UniProt P10635). Briefly: Cytochrome P450 family 2 subfamily D member 6 (CYP2D6) small molecule antagonists: luciferase biochemical (cell-free) qHTS assay (AID 1645840). Note: nearly all actives have a fitted effect of over 55% in size. Note: potency is the fitted concentration of half-maximal effect. A digest of the protocol: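 P450-Glo luminescent screen: recombinant CYP2D6 enzyme–proluciferin substrate mix preincubated with compound 10 min at room temperature, then NADPH regeneration added for 1 h at room temperature. Detection reagent added for 20 min; luciferin light read as relative luminescence units.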

Experiment [9] addresses Cytochrome P450 3A4 (Homo sapiens) (UniProt P08684). Briefly: Cytochrome P450 family 3 subfamily A member 4 (CYP3A4) small molecule antagonists: luciferase qHTS assay (AID 1645841). Note: nearly all actives have a fitted effect of over 45% in size. Note: potency is the fitted concentration of half-maximal effect. In a few lines:
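Luminescent CYP3A4 activity readout: compounds plus enzyme-substrate mix 10 min at room temperature, reaction started with NADPH regenerating system for 1 h, stopped with detection reagent, read after 20 min. Ketoconazole served as control.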

The target in experiment [10] is Cytochrome P450 2C9 (Homo sapiens) (UniProt P11712). The experiment is described as follows: Cytochrome P450 family 2 subfamily C member 9 (CYP2C9) small molecule antagonists: luciferase biochemical (cell-free) qHTS assay (AID 1645842). Note: nearly all actives have a fitted effect of over 55% in size. Note: potency is the fitted concentration of half-maximal effect. In a few lines:
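Luminescence, after 20 min with luciferin detection reagent, reflected CYP2C9 turnover during a 1 h NADPH-driven reaction at 37C. Enzyme-substrate mix contained 0.4% bovine serum albumin and was preincubated with compound 10 min at room temperature.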

The test system of another experiment is CP238. The experiment is described as follows: qHTS profiling for inhibitors of Plasmodium falciparum proliferation (AID 504749; active = well fitted curve in the direction sought with a large enough effect; an effect the other way counts as inactive or inconclusive; note: nearly all actives have a fitted effect of over 60% in size). As to conditions: P. falciparum in erythrocytes, SYBR Green DNA, 72 h; series mostly up to 12.8 µM. In a few lines: (§1)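 Three-day growth assay of blood-stage parasites in erythrocytes (0.3% parasitemia, 2.5% hematocrit) at 37 C, 5% CO2, quantified by SYBR Green DNA staining after overnight detergent lysis.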

For a further experiment, the system named is CP286. The description is as above. Particulars: P. falciparum in erythrocytes, SYBR Green DNA, 72 h; series mostly up to 12.8 µM. A digest of the protocol:
as §1

Data on 38 molecules can be found in PubChem BioAssay (NCATS).

Records with an inconclusive call do not appear. Active and inactive are the calls of the source. Unless noted, calls come from the whole dose curve; as a rule, active = well fitted curve in the direction sought with a large enough effect in the repeat runs; inconclusive = weak or mixed curves; inactive = no such curve, though single readings can be large; an effect the other way counts as inactive or inconclusive.

Cytochrome P450 2D6 (Homo sapiens), sequence (P10635 whole entry, looked up): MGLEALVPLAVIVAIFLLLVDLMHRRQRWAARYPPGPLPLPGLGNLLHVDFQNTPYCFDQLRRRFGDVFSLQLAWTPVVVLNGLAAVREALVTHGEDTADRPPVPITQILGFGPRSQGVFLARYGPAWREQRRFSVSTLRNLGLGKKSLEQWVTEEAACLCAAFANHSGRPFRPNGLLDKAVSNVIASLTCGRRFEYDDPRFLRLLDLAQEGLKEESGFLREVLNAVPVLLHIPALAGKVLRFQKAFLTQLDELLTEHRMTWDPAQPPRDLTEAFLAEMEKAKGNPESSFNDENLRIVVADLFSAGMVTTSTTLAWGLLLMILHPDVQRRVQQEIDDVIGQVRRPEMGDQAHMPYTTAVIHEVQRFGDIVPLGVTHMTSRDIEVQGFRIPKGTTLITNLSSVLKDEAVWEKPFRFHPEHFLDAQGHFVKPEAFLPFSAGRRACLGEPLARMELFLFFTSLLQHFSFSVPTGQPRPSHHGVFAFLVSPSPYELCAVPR
Cytochrome P450 2C9 (Homo sapiens), sequence (P11712 whole entry, looked up): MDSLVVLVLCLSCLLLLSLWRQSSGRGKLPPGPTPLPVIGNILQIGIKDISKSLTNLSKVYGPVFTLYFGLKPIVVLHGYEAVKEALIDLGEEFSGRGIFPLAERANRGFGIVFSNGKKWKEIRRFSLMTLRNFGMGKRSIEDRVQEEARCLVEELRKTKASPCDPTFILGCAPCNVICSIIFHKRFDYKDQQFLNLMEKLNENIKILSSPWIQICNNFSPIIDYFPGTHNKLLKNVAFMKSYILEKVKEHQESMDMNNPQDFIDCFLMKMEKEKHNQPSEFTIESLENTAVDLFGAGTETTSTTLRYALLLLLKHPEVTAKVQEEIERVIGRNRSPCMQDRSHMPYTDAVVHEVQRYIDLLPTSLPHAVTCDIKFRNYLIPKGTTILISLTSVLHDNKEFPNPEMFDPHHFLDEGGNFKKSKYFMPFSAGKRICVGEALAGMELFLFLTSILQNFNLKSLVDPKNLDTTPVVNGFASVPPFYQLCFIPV
Cytochrome P450 3A4 (Homo sapiens), sequence (P08684 whole entry, looked up): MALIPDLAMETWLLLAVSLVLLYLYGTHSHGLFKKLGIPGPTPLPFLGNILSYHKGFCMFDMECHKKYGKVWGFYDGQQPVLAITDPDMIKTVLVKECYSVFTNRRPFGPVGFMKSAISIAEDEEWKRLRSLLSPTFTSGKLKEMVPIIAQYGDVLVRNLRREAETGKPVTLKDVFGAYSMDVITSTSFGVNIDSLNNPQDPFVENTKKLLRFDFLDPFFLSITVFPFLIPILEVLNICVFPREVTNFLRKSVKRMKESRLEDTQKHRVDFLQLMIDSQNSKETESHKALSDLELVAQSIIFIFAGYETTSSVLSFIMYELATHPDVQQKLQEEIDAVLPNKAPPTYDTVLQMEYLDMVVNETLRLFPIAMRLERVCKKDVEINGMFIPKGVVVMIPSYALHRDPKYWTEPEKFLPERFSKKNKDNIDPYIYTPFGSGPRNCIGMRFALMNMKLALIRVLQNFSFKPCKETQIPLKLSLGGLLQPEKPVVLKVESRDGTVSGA
Luciferin 4-monooxygenase (Photinus pyralis), sequence (P08659 whole entry, looked up): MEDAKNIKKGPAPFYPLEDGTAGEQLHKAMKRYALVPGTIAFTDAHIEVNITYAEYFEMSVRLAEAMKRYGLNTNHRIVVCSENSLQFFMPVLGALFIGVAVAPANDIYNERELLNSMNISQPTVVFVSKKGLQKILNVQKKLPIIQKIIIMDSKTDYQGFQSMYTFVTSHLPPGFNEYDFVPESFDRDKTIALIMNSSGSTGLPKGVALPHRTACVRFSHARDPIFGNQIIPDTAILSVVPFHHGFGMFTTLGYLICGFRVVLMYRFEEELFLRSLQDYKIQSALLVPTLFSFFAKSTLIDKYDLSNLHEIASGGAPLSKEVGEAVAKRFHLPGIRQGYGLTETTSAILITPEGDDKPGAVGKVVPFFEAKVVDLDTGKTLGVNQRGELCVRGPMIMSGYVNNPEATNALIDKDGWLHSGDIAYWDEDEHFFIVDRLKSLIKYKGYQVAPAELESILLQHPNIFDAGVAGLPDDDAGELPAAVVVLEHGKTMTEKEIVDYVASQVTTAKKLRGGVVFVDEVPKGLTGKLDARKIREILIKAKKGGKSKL
Ubiquitin carboxyl-terminal hydrolase 1 (Homo sapiens), sequence (O94782 whole entry, looked up): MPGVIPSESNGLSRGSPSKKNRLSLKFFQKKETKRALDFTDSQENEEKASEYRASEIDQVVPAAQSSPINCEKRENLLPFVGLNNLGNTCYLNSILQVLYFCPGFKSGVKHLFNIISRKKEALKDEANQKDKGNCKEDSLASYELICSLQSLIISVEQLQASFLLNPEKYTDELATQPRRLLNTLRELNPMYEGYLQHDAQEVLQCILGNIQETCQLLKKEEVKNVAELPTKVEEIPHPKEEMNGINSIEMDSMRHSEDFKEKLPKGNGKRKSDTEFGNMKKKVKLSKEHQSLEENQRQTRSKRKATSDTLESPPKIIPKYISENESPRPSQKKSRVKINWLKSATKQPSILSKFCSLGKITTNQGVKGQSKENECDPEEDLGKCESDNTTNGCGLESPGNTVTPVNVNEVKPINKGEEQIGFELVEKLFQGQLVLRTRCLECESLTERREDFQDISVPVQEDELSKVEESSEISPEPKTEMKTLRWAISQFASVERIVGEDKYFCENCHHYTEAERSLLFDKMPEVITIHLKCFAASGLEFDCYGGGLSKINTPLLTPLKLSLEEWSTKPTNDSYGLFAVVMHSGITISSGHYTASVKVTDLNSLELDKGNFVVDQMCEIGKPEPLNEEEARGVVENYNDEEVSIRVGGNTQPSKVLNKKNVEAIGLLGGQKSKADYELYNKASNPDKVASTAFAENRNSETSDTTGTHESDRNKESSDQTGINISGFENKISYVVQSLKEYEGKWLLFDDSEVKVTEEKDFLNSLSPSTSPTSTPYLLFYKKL

In the case of `O=C(O)CN(CC(=O)O)Cc1cc2c(-c3ccccc3C(=O)O)c3cc(CN(CC(=O)O)CC(=O)O)c(=O)cc-3oc2cc1O`, the Potency result in experiment [1], in experiment [2], in experiment [3], in [4], in experiment [5] and in experiment [7] was “inactive” in each case. Further, the Potency entry (in experiment [8]; in experiment [9]; in experiment [10]; in the experiment with CP238; with CP286) was “inactive” each time. Further, the molecule was classed as inactive in [6].
Consider `Cc1ccc(C)c(N2CCN(C(=O)C3CCN(S(=O)(=O)c4ccc5[nH]c(=O)oc5c4)CC3)CC2)c1`, for which the Potency entry in [8] was “inactive”. Moreover, the Potency in [10] is 2.13 µM (active).
Take `CCc1ccc(CNC(=O)C2CCCN(c3nnc(C)c4c(C)n(-c5ccccc5)nc34)C2)cc1` (centres undefined): the Potency is 10.7 µM (active) in experiment [8], 1.9 µM (active) in experiment [9] and 8.49 µM (active) in experiment [10].
`COc1ccccc1NC(=O)c1oc2ccccc2c1NC(=O)c1ccccc1C(F)(F)F`: the Potency result in [8] is “inactive”. Besides, the Potency in experiment [10] is 2.68 µM (active).
For the molecule `CCOC(=O)N1CCc2c(sc3c2c(=O)n(CCc2ccccc2)c(=O)n3CC(=O)Nc2cccc(C)c2)C1`, the Potency is 1.07 µM (active) in experiment [8] and 1.69 µM (active) in [10].
Consider `CCc1ccc(-n2c(SCc3ccccc3C)nc3[nH]ncc3c2=O)cc1`, for which the Potency in experiment [8] was 9.52 µM (active); in experiment [10], 19 µM (active).
For `COc1cc(C(c2c(C)[nH][nH]c2=O)c2c(C)[nH][nH]c2=O)ccc1OC(=O)c1ccccc1OC`, in that order: “inactive” and 8.49 µM (active).
For `COc1ccccc1C(=O)Oc1ccc(C(c2c(C)[nH][nH]c2=O)c2c(C)[nH][nH]c2=O)cc1`, in that order: “inactive” and 10.7 µM (active).
Consider `Cc1ccc(C2=CC(c3ccccc3F)n3c(nc4ccccc43)N2)cc1C` (centres undefined), for which the Potency was 10.7 µM (active) in experiment [8] and 6.01 µM (active) in [10].
Turning to `Cc1ccc(S(=O)(=O)N[C@@H]2CCCC[C@H]2O)cc1`, the Potency result in [8] and in [10] was “inactive” throughout.
Turning to `Cc1ccc(C2=Nc3ccccc3N(CC(=O)Nc3ccccc3F)C(=O)C2)cc1C`, the Potency in experiment [8] was 2.39 µM (active). Moreover, the Potency result in [10] is “inactive”.
The corresponding values for `Cc1ccc(C)c(NC(=O)C2CCN(S(=O)(=O)c3c(C)noc3/C=C/c3cccs3)CC2)c1` are 2.39 µM (active) and 0.849 µM (active).
Take `CC[C@H](CO)Nc1cc(NCc2ccc(-c3ccccn3)cc2)c2ncn(C(C)C)c2n1`: the Potency in experiment [8] is 16.9 µM (active); in experiment [10] it was 1.34 µM (active).
The corresponding values for `Cc1cccc(NC(c2cccc(Cl)c2)c2ccc3cccnc3c2O)n1` (centres undefined) are “inactive” and 28.2 µM (active).
For `CCOc1ccccc1NC(=O)Cn1c(=O)n(CCC(=O)NCc2ccc3c(c2)OCO3)c(=O)c2ccccc21`, in that order: 0.425 µM (active) and 0.601 µM (active).
For `Cc1cc(NC(=O)C2CCN(S(=O)(=O)c3ccc4[nH]c(=O)oc4c3)CC2)ccc1Br`, the values for the Potency in experiment [8] and in experiment [10] were 16.9 µM (active) and 0.425 µM (active), respectively.
For `CC1(C)CC1C(=O)NC(=CCCCCSCC(N)C(=O)O)C(=O)O` (centres undefined), in that order: “inactive” and “inactive”.
Regarding `Cc1ccc2nc3c(cc(C#N)c(=O)n3-c3nnc(SCc4ccccc4)s3)c(=O)n2c1`, the Potency result in experiment [8] was “inactive”. The Potency in experiment [10] was 3.79 µM (active).
Take `OC[C@H]1O[C@@H]2O[C@H]3[C@H](O)[C@@H](O)[C@@H](O[C@H]4[C@H](O)[C@@H](O)[C@@H](O[C@H]5[C@H](O)[C@@H](O)[C@@H](O[C@H]6[C@H](O)[C@@H](O)[C@@H](O[C@H]7[C@H](O)[C@@H](O)[C@@H](O[C@H]1[C@H](O)[C@@H]2O)O[C@@H]7CO)O[C@@H]6CO)O[C@@H]5CO)O[C@@H]4CO)O[C@@H]3CO`: the Potency result in [8], in experiment [9] and in experiment [10] was “inactive” in each case.
`Cc1ccc(Nc2nc3nonc3nc2Nc2cccc(C(F)(F)F)c2)cc1Cl`: the Potency in experiment [8] is 9.52 µM (active); in experiment [10], 5.35 µM (active). In addition, the Potency entry in experiment [9] was “inactive”.
In the case of `Cc1cccc(NC(=O)CSc2nc3ccccc3c3nc(CCn4cncc4C)nn23)c1`, the figures for the Potency in [8] and in experiment [10] were 3.01 µM (active) and 1.51 µM (active), respectively.
Regarding `COc1ccc(NC(=O)C2=C(C)Nc3nc(SCc4ccccc4C)nn3C2c2cc(OC)c(O)c(OC)c2)cc1` (centres undefined), the Potency result in experiment [8] and in experiment [10] was “inactive” in each case.
For `CN(C)[S+](=O)([O-])c1ccc([S+](=O)([O-])N(Cc2cccs2)Cc2ccccc2Cl)cc1`, the Potency in [8] is 1.9 µM (active); in [10], 3.79 µM (active).
Take `O=C(NC1CCCCC1)c1ccc(CSc2nc3cccnc3n2Cc2ccccc2F)cc1`: the Potency was 9.52 µM (active) in [8] and 0.338 µM (active) in experiment [10].
`Oc1c(C(c2ccc(Cl)cc2Cl)N2CCN(Cc3ccccc3)CC2)sc2nc(-c3ccco3)nn12` (centres undefined): the Potency in [8] is 7.56 µM (active); in experiment [10], 6.01 µM (active).
For `COC(=O)c1ccc(C2C=C(c3ccc(Cl)cc3)Nc3nc4ccccc4n32)cc1` (centres undefined), in that order: 3.38 µM (active) and 2.68 µM (active).
Take `Cc1ccc(CNC(=O)C(C)n2nc(C)c3sc4ccccc4c3c2=O)cc1` (centres undefined): the Potency is 13.5 µM (active) in experiment [8] and 2.39 µM (active) in [10].
Regarding `CCOCCCNC(=O)C(=O)Nc1c2c(nn1-c1ccc(OC)cc1)CSC2`, the Potency result in experiment [8] was “inactive”. In addition, the Potency in experiment [10] was 10.7 µM (active).
The corresponding values for `COc1ccc(CN(C2CCCCC2)[S+](C)(=O)[O-])cc1OC` are “inactive” and 6.74 µM (active).
The corresponding values for `COc1ccc(CNC(=O)C(=O)Nc2c3c(nn2-c2ccccc2)CSC3)cc1` are “inactive” and 3.38 µM (active).
The corresponding values for `COc1ccc(-n2ccn(CC(=O)Nc3ccc(C)c(C)c3)c(=O)c2=O)cc1OC` are “inactive” and “inactive”.
As to `CC(C)(C)c1ccc(S(=O)(=O)c2cnc(SCC(=O)Nc3ccc(F)c(Cl)c3)[nH]c2=O)cc1`, the Potency in [8] is 16.9 µM (active); in experiment [10], 0.536 µM (active).
As to `NC(=O)C[C@H](N)C(=O)O`, the Potency result in experiment [8] and in experiment [10] was “inactive” each time.
For the molecule `CCn1cc(/C=C(\NC(=O)c2ccc(C)cc2)C(=O)NCCCn2ccnc2)c2ccccc21`, the Potency in experiment [8] was 0.169 µM (active); in experiment [10] it was 1.34 µM (active).
For `O=C(CSc1nc2ccsc2c(=O)n1Cc1ccccc1F)NCc1ccccc1Cl`, in that order: 2.68 µM (active) and 1.51 µM (active).
In the case of `CC(NC(=O)C(=O)Nc1c2c(nn1-c1ccccc1)CSC2)c1ccccc1` (centres undefined), the Potency entry in experiment [8] is “inactive”. Further, the Potency in experiment [10] was 3.38 µM (active).
Turning to `COc1ccc(NC(=O)C2CCCN(c3nnc(C)c4c(C)n(-c5ccccc5)nc34)C2)cc1Cl` (centres undefined), the Potency in experiment [8] is 16.9 µM (active); in experiment [10], 5.35 µM (active).
With `O=C(Cn1c(=O)n(Cc2ccco2)c(=O)c2oc3ccccc3c21)Nc1ccccc1`, the Potency is 0.756 µM (active) in experiment [8] and 4.77 µM (active) in experiment [10].
